Several values for one entry are separate records, joined by “and”; a condition that tells them apart may be missing. Identical values can stand only once. This is part of a sample that, as a whole, favours compounds with a hit. Of some 83,000 tested, about 20% had one in any assay.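 Compound tested at a single concentration for 48 hours in 96-well plates; a percent growth value below 10 was scored as active.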 Activity calls are given as the source filed them.

For this assay, the system named is HL-60(TB) leukemia. The experiment in a line: NCI-60 one-dose screen, 48 h (100 = growth as untreated, 0 = no growth, -100 = all killed). As to conditions: 10 µM unless noted.
As for `CCN(CC)CCNC(=O)n1cc(-c2ccncc2)c(-c2cc(Cl)cc(OC)c2)n1`, the growth was 78% (inactive). Regarding `NC1=NC(=O)C(c2ccccc2)(c2ccccc2)S1`, the growth is 97.9% (inactive).

In the case of `COc1cc(/C=C\c2cc(/C=C\c3ccc(O)c(OC)c3)n(C(=O)COc3ccc(Cl)cc3Cl)n2)ccc1O`, the growth is -18.7% (active).

For `Cc1ccc(N2CCN(C(C)C(N)=O)CC2)cc1` (centres undefined), the growth was 158% (inactive). In the case of `Nc1nc(N)nc(N2CCCCC2)n1`, the growth is 97.9% (inactive). Take `Brc1c2c(c(Br)c3ccccc13)CCCC2`: the growth is 91.4% (inactive). As for `CCCCCCCC(=O)SCC/C=C/[C@@H]1CC(=O)NCc2cccc(n2)C2=N[C@@](C)(CS2)C(=O)N[C@@H](C(C)C)C(=O)O1`, the growth was 19.9% (inactive).

Take `COc1ccc(C2NC(=O)Nc3ccccc32)c(OC)c1` (centres undefined): the growth is 93.2% (inactive). For the compound `N#CCCN(NC(=O)OCc1ccccc1)C(=O)OCc1ccccc1`, the growth is 115% (inactive). For `CNC(=O)c1cc(Oc2ccc3nc(NC(C)=O)sc3c2)ccn1`, the growth is 98.9% (inactive). `CCOC(=O)C(C#N)=C1CCN(C)CC1`: the growth was 113% (inactive).

Take `O=C(O)c1ccc(-n2cc(CNc3ccc(Cl)cc3)c(-c3ccccc3)n2)cc1`: the growth was 95% (inactive). Consider `CCCCn1c(=O)[nH]c(N)c(C(c2ccc(Cl)cc2)c2c(N)[nH]c(=O)n(CCCC)c2=O)c1=O`, for which the growth is 13.2% (inactive). In the case of `Cc1[nH]c2ccc(F)cc2c1CCNC(=O)C1CCN(C(=O)c2ccccc2)C1` (centres undefined), the growth was 107% [25 µM] (inactive). The result for `O=C(O)C1CCN(S(=O)(=O)c2ccc(-c3ccccc3)cc2)CC1` reads 45.6% (inactive); that for `C=C(C)[C@@H]1CC[C@]2(C=O)CC[C@]3(C)[C@H](CC[C@@H]4[C@@]5(C)CCCNC(C)(C)[C@@H]5CC[C@]43C)[C@@H]12`, 7.59% (active). In the case of `O=C(c1ccccc1)C(Cl)C(Cl)c1ccccc1` (centres undefined), the growth was 25.2% (inactive). With `COc1ccc(-c2ccc3cnc4sc(-c5ccc(OC)cc5)nc4c3n2)cc1`, the growth is 95.3% (inactive). The result for `O=C1C=C(Nc2ccccc2)c2ccccc2C1=O` reads 79.5% (inactive) and 101% (inactive); that for `COc1ccc(C(C)=O)cc1S(=O)(=O)Nc1c(N)nc(SC)[nH]c1=O`, 96.8% (inactive); that for `C#Cc1ccc(-n2c(/C=C/c3ccc(Cl)c(F)c3)nc3ncccc3c2=O)cc1`, -35.9% (active). The result for `CN(C)C(=S)Sc1ccc([N+](=O)[O-])cc1[N+](=O)[O-]` reads -5.16% (active); that for `COc1cc(C(=O)NN=C2c3ccccc3-c3ccccc32)cc(OC)c1OC`, 11.4% (inactive). The result for `CCOC(=O)NC(/C=C/c1ccccc1)NC(=O)OCC` reads 103% (inactive); that for `Cc1ccc(-c2cn(C/C=C3\C=CN(S(=O)(=O)c4ccccc4)CC3)nn2)cc1`, 105% (inactive).

Take `COc1cc(OCc2cccc(-c3ccc(C(O)c4nccs4)cc3)c2C)cc(OC)c1CNCCNC(C)=O` (centres undefined): the growth is 101% (inactive).

As for `N#C/C(=C\c1ccc(-c2ccc(Cl)cc2)o1)C(=O)Nc1ncc(Cc2ccc(Cl)cc2)s1`, the growth is 80.1% (inactive). Take `NC(=O)c1c(NC(=S)Nc2ccc(OC(F)(F)F)cc2)sc2c1CCC1(C2)OCCO1`: the growth is 94.2% (inactive). Turning to `CC(C)(C)c1cc(NC(=O)Nc2ccc(-c3cn4c(n3)sc3cc(OCCN5CCOCC5)ccc34)cc2)no1`, the growth is 18.7% (inactive) and 41% (inactive). The result for `CC/C(=C(\c1ccccc1)c1ccc(OCCNC)cc1)c1ccccc1` reads 6.56% (active). Regarding `N#CC1=C(N)Oc2ccc3ccccc3c2C1c1ccccc1` (centres undefined), the growth is 2.02% (active). For `O=C(Nc1ccc(Oc2cccc(Cl)c2)c(Cl)c1)c1cnccn1`, the growth is 1.5% (active). The result for `COC(=O)c1ccccc1Cl` reads 97.3% (inactive). As for `CNc1nnc2n(-c3ccccc3)c(=O)c3cnn(-c4ccccc4)c3n12`, the growth is 70.5% (inactive). As to `CCN(CC)c1ccc2c(c1)Oc1nc(N)c(C#N)c(N)c1C2Sc1ccc(SC)cc1` (centres undefined), the growth is -31.7% (active).

As to `Nc1cc2c(cc1N)-c1ccccc1C2`, the growth was 7.76% (active) and 64.3% (inactive).

Regarding `COc1cc(-c2cc(/C=C3\CCCCC3=O)[nH]n2)cc(OC)c1OC`, the growth is 97.9% (inactive).

Turning to `N#Cc1ccc(NC(=O)c2ccc3cccnc3c2O)cc1`, the growth is 4.59% (active).

On to `CCCCOc1ccc(NC(=O)n2nc(N=NN(C)C)c3ccc(Cl)cc32)cc1`, for which the growth was 107% (inactive).

Values taken from PubChem BioAssay (NCI).
